Here are results for 33 compounds from PubChem BioAssay.

SMILES strings stand for the structures. Values joined by “and” are separate entries in the source; they are usually repeats but may differ in a detail not shown here. Identical values can stand only once. Active and inactive are the calls of the source.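 How the source made its calls, unless noted: active means compound whose remaining NAD level is above about 45 nM (limit read from the data); inactive means the rest.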

System in the first experiment: not listed separately
Put plainly: survival rescue of mitochondrial mutant cells in low glucose, primary screen, MELAS cybrids, Rieske KO mouse fibroblasts, CellTiter-Glo (AID 1508586).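 Further: z relative to plate mean and SD of compound and empty wells.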 Particulars: Rieske KO mouse fibroblast survival, CellTiter-Glo 72 h. (In general: ATP-based viability assays read luminescence as a measure of living cells.)
Compound `CCOCC(O)COc1ccc(NC(=O)CC[S+](C)C)cc1` (stereo not drawn) yielded a z-score of 0.62.
Same read-out and setting: as for `C[N+](C)(C)CCCCCCCCCC[N+](C)(C)C`, the figure is -0.149 and -1.14 and 0.433; as for `CN(C)CCCOc1nn(Cc2ccccc2)c2ccccc12`, -0.145 and 0.0321 and -1.45; as for `Cc1c(F)c(N2CCNC(C)C2)cc2c1c(=O)c(C(=O)O)cn2C1CC1` (stereo not drawn), -0.0779.
For `CC1=C(/C=C/C(C)=C/C=C/C(C)=C/C(=O)Nc2ccc(O)cc2)C(C)(C)CCC1`, the z-score came to 0.408.
The same measure, in the same setting: as for `Nc1nc(Cl)nc2c1ncn2[C@@H]1O[C@H](CO)[C@@H](O)[C@@H]1F`, the figure is 2.02; as for `CC(O)(P(=O)(O)O)P(=O)(O)O`, -0.885 and -0.197.

In the next experiment the target is NAD(+) hydrolase SARM1 (Homo sapiens) (UniProt Q6SZW1). Put plainly: SARM1 TIR NADase inhibitors, cell lysate, NAD-Glo luminescence (AID 1508614).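 Further: higher remaining NAD means stronger inhibition of SARM1 NADase.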 As to conditions: SAM-TIR HEK293T lysate NADase, at 1 µM, stronger effect = higher value.
Chain of NAD(+) hydrolase SARM1 (Homo sapiens) (Q6SZW1 whole entry, looked up): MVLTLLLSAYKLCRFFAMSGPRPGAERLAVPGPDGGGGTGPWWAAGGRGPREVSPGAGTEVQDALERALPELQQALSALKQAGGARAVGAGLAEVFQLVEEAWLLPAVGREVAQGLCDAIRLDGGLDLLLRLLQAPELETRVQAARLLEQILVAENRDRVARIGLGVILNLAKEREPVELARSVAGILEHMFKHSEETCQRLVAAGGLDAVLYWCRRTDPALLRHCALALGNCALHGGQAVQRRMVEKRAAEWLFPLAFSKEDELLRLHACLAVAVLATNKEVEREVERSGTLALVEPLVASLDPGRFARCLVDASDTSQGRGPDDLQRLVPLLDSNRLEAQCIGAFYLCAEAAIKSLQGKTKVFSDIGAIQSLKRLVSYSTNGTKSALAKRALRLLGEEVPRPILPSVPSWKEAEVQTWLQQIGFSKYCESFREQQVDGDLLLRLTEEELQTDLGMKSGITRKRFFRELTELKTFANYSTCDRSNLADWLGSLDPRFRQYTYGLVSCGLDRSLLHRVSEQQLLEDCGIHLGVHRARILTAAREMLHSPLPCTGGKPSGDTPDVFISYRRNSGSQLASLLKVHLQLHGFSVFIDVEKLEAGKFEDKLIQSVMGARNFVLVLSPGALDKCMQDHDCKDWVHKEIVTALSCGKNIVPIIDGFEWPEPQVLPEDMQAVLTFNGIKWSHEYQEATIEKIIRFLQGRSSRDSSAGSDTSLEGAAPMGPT
Regarding `O=C(OOC(=O)c1ccccc1)c1ccccc1`, the remaining NAD is 10 nM (inactive).
The same measure, in the same setting: as for `C[N+](C)(C)CCCCCCCCCC[N+](C)(C)C`, the figure is 10 nM (inactive); as for `CC[C@@H](CO)NCCN[C@@H](CC)CO`, 10 nM (inactive); as for `Cc1ncc(CSSCc2cnc(C)c(O)c2CO)c(CO)c1O`, 10 nM (inactive).
Take `CC1=C(C/C=C(\C)CCC[C@H](C)CCC[C@H](C)CCCC(C)C)C(=O)c2ccccc2C1=O`: the remaining NAD was 10 nM (inactive).
As for `OCCc1ccccc1`, the remaining NAD is 10 nM (inactive).
Turning to `O=C1c2ccccc2C(=O)C1c1ccc(Br)cc1`, the remaining NAD is 10 nM (inactive).
Still for that read-out and setting: the same measure for `CCOC(=O)c1ccc(O)cc1`: 10 nM (inactive); for `O=C(CCCl)NCc1ccccc1`: 10 nM (inactive); for `CC1(C)[C@@H]2CC[C@@]1(C)C(=O)C2`: 10 nM (inactive).
On the same count and under the same terms, the same measure for `Cc1cc(C(C#N)c2ccc(Cl)cc2)c(Cl)cc1NC(=O)c1cc(I)cc(I)c1O` (stereo not drawn): 10 nM (inactive); for `CC(C)CCCC(C)N` (stereo not drawn): 10 nM (inactive).
The same measure, in the same setting: the same measure for `NCCNCCNCCN`: 10 nM (inactive).
Regarding `CC(O)Cn1cnc2c1c(=O)n(C)c(=O)n2C` (stereo not drawn), the remaining NAD was 10 nM (inactive).
On the same count and under the same terms, as for `O=S(=O)(O)CCCS(=O)(=O)O`, the figure is 10 nM (inactive); as for `CCN(CC)CCOc1ccc2c(c1)C(=O)c1cc(OCCN(CC)CC)ccc1-2`, 10 nM (inactive).
On the same count and under the same terms, the same measure for `CN(C)CCCOc1nn(Cc2ccccc2)c2ccccc12`: 10 nM (inactive).
As to `CCCCCCCCCCOc1cc2c(=O)c(C(=O)OCC)c[nH]c2cc1OCC`, the remaining NAD was 10 nM (inactive).
For `NC(=O)c1cc[n+](CC2=C(C(=O)[O-])N3C(=O)[C@@H](NC(=O)Cc4cccs4)[C@H]3SC2)cc1`, the remaining NAD was 10 nM (inactive).
On the same count and under the same terms, the same measure for `Cc1cc2nc3ccc(=[N+](C)C)cc-3sc2cc1N`: 10 nM (inactive); for `NC(=O)C1(N2CCCCC2)CCN(CCCC(=O)c2ccc(F)cc2)CC1`: 10 nM (inactive); for `CC(=O)NC(Cc1ccccc1)C(=O)O` (stereo not drawn): 10 nM (inactive).
As for `O=C(Nc1ccc(C(=O)O)c(O)c1)c1ccccc1`, the remaining NAD was 10 nM (inactive).
Turning to `O=C1OC2(c3ccc(O)cc3Oc3cc(O)ccc32)c2ccccc21`, the remaining NAD is 10 nM (inactive).
With `COc1cc(C(=O)NCCCCCC(=O)O)cc(OC)c1OC`, the remaining NAD is 10 nM (inactive).
`OC1C(O)C(O)C(O)C(O)C1O` (stereo not drawn): the remaining NAD was 10 nM (inactive).
Same read-out and setting: as for `Nc1nc(Cl)nc2c1ncn2[C@@H]1O[C@H](CO)[C@@H](O)[C@@H]1F`, the figure is 10 nM (inactive).
The same measure, in the same setting: the same measure for `CC(O)(P(=O)(O)O)P(=O)(O)O`: 10 nM (inactive).
On the same count and under the same terms, as for `NC(=O)CCCCC1CCSS1` (stereo not drawn), the figure is 10 nM (inactive).

In another experiment the target is Mitogen-activated protein kinase 7 (Homo sapiens) (UniProt Q13164). Put plainly: ERK5 transactivation activators in reporter cells, primary screen, cell-based, HTS (AID 1508626;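 active means luciferase signal above three times the same-plate solvent-only control wells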;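 further: luciferase driven by Gal4-ERK5 fusion binding five Gal4 sites before minimal TATA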). As to conditions: HeLa Gal4-ERK5 transactivation, 18 h, at 5 µM, stronger effect = higher value.
Chain of Mitogen-activated protein kinase 7 (Homo sapiens) (Q13164 whole entry, looked up, the tested form may be a part): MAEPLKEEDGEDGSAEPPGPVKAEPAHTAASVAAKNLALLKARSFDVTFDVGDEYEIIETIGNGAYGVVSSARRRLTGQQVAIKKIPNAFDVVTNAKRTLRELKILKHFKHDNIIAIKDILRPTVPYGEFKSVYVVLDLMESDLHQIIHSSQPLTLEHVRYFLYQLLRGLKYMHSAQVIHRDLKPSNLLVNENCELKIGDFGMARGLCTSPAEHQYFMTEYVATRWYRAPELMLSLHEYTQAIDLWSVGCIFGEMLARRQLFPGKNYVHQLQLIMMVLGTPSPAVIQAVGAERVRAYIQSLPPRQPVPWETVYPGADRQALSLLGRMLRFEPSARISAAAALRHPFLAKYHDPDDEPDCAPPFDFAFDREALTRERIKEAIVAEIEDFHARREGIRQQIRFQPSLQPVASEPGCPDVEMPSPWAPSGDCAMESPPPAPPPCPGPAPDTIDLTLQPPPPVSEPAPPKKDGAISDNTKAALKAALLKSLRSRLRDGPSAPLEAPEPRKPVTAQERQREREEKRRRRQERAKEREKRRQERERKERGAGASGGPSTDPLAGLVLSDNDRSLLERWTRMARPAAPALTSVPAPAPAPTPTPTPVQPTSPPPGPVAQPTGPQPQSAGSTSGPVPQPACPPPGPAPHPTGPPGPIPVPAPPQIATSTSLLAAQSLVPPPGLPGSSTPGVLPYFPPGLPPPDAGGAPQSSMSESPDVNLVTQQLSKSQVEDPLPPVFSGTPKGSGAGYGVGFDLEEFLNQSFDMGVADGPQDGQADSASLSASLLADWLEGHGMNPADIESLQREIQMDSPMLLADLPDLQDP
With `O=C(OOC(=O)c1ccccc1)c1ccccc1`, the luciferase signal is 104 AU (inactive).
In the case of `C[N+](C)(C)CCCCCCCCCC[N+](C)(C)C`, the luciferase signal is 60 AU (inactive).
`CC[C@@H](CO)NCCN[C@@H](CC)CO`: the luciferase signal was 40 AU (inactive).
On the same count and under the same terms, as for `CC1=C(C/C=C(\C)CCC[C@H](C)CCC[C@H](C)CCCC(C)C)C(=O)c2ccccc2C1=O`, the figure is 156 AU (inactive).
Turning to `OCCc1ccccc1`, the luciferase signal was 108 AU (inactive).
On the same count and under the same terms, the same measure for `O=C1c2ccccc2C(=O)C1c1ccc(Br)cc1`: 56 AU (inactive).
Take `CCOC(=O)c1ccc(O)cc1`: the luciferase signal is 64 AU (inactive).
The same measure, in the same setting: as for `CC1(C)[C@@H]2CC[C@@]1(C)C(=O)C2`, the figure is 52 AU (inactive).
As for `CC(C)CCCC(C)N` (stereo not drawn), the luciferase signal was 56 AU (inactive).
`NCCNCCNCCN`: the luciferase signal is 64 AU (inactive).
The same measure, in the same setting: as for `CC(O)Cn1cnc2c1c(=O)n(C)c(=O)n2C` (stereo not drawn), the figure is 104 AU (inactive); as for `CNCc1ccccc1`, 56 AU (inactive); as for `CCN(CC)CCOc1ccc2c(c1)C(=O)c1cc(OCCN(CC)CC)ccc1-2`, 108 AU (inactive).
Still for that read-out and setting: the same measure for `CN(C)CCCOc1nn(Cc2ccccc2)c2ccccc12`: 92 AU (inactive); for `CCCCCCCCCCOc1cc2c(=O)c(C(=O)OCC)c[nH]c2cc1OCC`: 44 AU (inactive); for `NC(=O)C1(N2CCCCC2)CCN(CCCC(=O)c2ccc(F)cc2)CC1`: 52 AU (inactive).
For the compound `O=C(Nc1ccc(C(=O)O)c(O)c1)c1ccccc1`, the luciferase signal is 48 AU (inactive).
Still for that read-out and setting: the same measure for `O=C1OC2(c3ccc(O)cc3Oc3cc(O)ccc32)c2ccccc21`: 52 AU (inactive); for `COc1cc(C(=O)NCCCCCC(=O)O)cc(OC)c1OC`: 36 AU (inactive).
Still for that read-out and setting: the same measure for `OC1C(O)C(O)C(O)C(O)C1O` (stereo not drawn): 40 AU (inactive); for `CC(O)(P(=O)(O)O)P(=O)(O)O`: 48 AU (inactive); for `NC(=O)CCCCC1CCSS1` (stereo not drawn): 44 AU (inactive).
